Laboratory results from PubChem BioAssay AID1159580 (chemical genetic matrix, 2015).
Screen size: about 5,500 compounds; about 2,000 (36%) were called active. Inconclusive results (about 18%) are left out. No stated cut-off is given here; in the data, active means normalized growth mostly below about 0.91 (no sharp cut-off); inconclusive means no clear call, values can overlap the other calls; inactive means mostly above about 0.92. Some of the results follow.

Test: chemical genetic growth profiling, strain panel (AID 1159580);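 further: tested at 20 µM; growth read once vehicle control cultures reached saturation at 30 °C; 1 = growth at the plate median or of vehicle wells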
Conditions: growth OD

Measured: normalized growth

CC1(C)C(=O)C=C[C@@]2(C)C1C[C@@H](O)[C@]1(C)C2CC[C@@]2(C)[C@H](c3ccoc3)OC(=O)[C@H]3O[C@]321 (stereo partly specified)
inactive: S. cerevisiae deletion strains, locus YJR066W, strain TOR1, stronger effect = lower value 0.938 | S. cerevisiae deletion strains, locus YKL009W, strain mrt4, stronger effect = lower value 0.95 | S. cerevisiae deletion strains, locus YKL068W, stronger effect = lower value 0.973 | S. cerevisiae deletion strains, locus YKL085W, strain MDH1 (second series), stronger effect = lower value 0.973 | S. cerevisiae deletion strains, locus YKL085W, strain MDH1, stronger effect = lower value 0.973 | S. cerevisiae deletion strains, locus YKL160W, strain elf1, stronger effect = lower value 1 | S. cerevisiae deletion strains, locus YKL190W, strain CNB1, stronger effect = lower value 0.983 | S. cerevisiae deletion strains, locus YKR001C, strain vps1, stronger effect = lower value 0.963 | S. cerevisiae deletion strains, locus YKR026C, strain gcn3, stronger effect = lower value 0.995 | S. cerevisiae deletion strains, locus YKR091W, strain srl3, stronger effect = lower value 0.989 | S. cerevisiae deletion strains, locus YLL001W, strain dnm1, stronger effect = lower value 1.01 | S. cerevisiae deletion strains, locus YLL026W, stronger effect = lower value 1 | S. cerevisiae deletion strains, locus YLL041C, strain sdh2, stronger effect = lower value 0.992 | S. cerevisiae deletion strains, locus YLR027C, strain aat2, stronger effect = lower value 1.02 | S. cerevisiae deletion strains, locus YLR039C, strain RIC1, stronger effect = lower value 0.972 | S. cerevisiae deletion strains, locus YLR058C, strain SHM2, stronger effect = lower value 0.959 | S. cerevisiae deletion strains, locus YLR102C, strain apc9, stronger effect = lower value 0.983 | S. cerevisiae deletion strains, locus YLR113W, strain HOG1, stronger effect = lower value 0.991 | S. cerevisiae deletion strains, locus YLR221C, strain rsa3, stronger effect = lower value 1 | S. cerevisiae deletion strains, locus YLR258W, strain gsy2, stronger effect = lower value 1.03 | S. cerevisiae deletion strains, locus YLR262C, strain YPT6 (second series), stronger effect = lower value 0.992 | S. cerevisiae deletion strains, locus YLR262C, strain YPT6, stronger effect = lower value 0.962 | S. cerevisiae deletion strains, locus YLR268W, strain sec22, stronger effect = lower value 0.952 | S. cerevisiae deletion strains, locus YLR320W, strain mms22, stronger effect = lower value 1.01 | S. cerevisiae deletion strains, locus YLR330W, strain CHS5, stronger effect = lower value 0.987 | S. cerevisiae deletion strains, locus YLR342W, strain FKS1 (second series), stronger effect = lower value 1.02 | S. cerevisiae deletion strains, locus YLR342W, strain FKS1, stronger effect = lower value 1.02 | S. cerevisiae deletion strains, locus YLR357W, strain rsc2, stronger effect = lower value 0.965 | S. cerevisiae deletion strains, locus YLR370C, strain arc18, stronger effect = lower value 0.996 | S. cerevisiae deletion strains, locus YLR371W, strain rom2, stronger effect = lower value 0.99 | S. cerevisiae deletion strains, locus YLR384C, strain iki3, stronger effect = lower value 1 | S. cerevisiae deletion strains, locus YLR418C, strain cdc73, stronger effect = lower value 0.933 | S. cerevisiae deletion strains, locus YML016C, strain PPZ1, stronger effect = lower value 0.98 | S. cerevisiae deletion strains, locus YML032C, strain rad52, stronger effect = lower value 0.971 | S. cerevisiae deletion strains, locus YML120C, strain ndi1, stronger effect = lower value 1 | S. cerevisiae deletion strains, locus YML124C, strain tub3, stronger effect = lower value 0.989 | S. cerevisiae deletion strains, locus YMR058W, strain fet3, stronger effect = lower value 0.996 | S. cerevisiae deletion strains, locus YMR078C, strain ctf18, stronger effect = lower value 0.982 | S. cerevisiae deletion strains, locus YMR125W, strain sto1, stronger effect = lower value 0.984 | S. cerevisiae deletion strains, locus YMR129W, stronger effect = lower value 1.01 | S. cerevisiae deletion strains, locus YMR205C, strain PFK2, stronger effect = lower value 0.999 | S. cerevisiae deletion strains, locus YMR223W, strain ubp8, stronger effect = lower value 0.997 | S. cerevisiae deletion strains, locus YMR231W, strain pep5, stronger effect = lower value 0.992 | S. cerevisiae deletion strains, locus YMR307W, strain GAS1, stronger effect = lower value 0.954 | S. cerevisiae deletion strains, locus YNL067W, strain RPL9B, stronger effect = lower value 1.01 | S. cerevisiae deletion strains, locus YNL071W, strain lat1, stronger effect = lower value 1 | S. cerevisiae deletion strains, locus YNL183C, strain NPR1, stronger effect = lower value 0.963 | S. cerevisiae deletion strains, locus YNL209W, strain ssb2, stronger effect = lower value 1 | S. cerevisiae deletion strains, locus YNL233W, strain BNI4, stronger effect = lower value 1.01 | S. cerevisiae deletion strains, locus YNL248C, strain rpa49, stronger effect = lower value 0.917 | S. cerevisiae deletion strains, locus YNL250W, strain rad50, stronger effect = lower value 1 | S. cerevisiae deletion strains, locus YNL271C, strain bni1, stronger effect = lower value 0.984 | S. cerevisiae deletion strains, locus YNL298W, strain CLA4, stronger effect = lower value 0.995 | S. cerevisiae deletion strains, locus YNL307C, strain MCK1, stronger effect = lower value 0.989 | S. cerevisiae deletion strains, locus YNL322C, strain KRE1 (second series), stronger effect = lower value 1.01 | S. cerevisiae deletion strains, locus YNR049C, strain mso1, stronger effect = lower value 0.993 | S. cerevisiae deletion strains, locus YNR052C, strain pop2, stronger effect = lower value 0.992 | S. cerevisiae deletion strains, locus YOL012C, strain htz1 0.797 | S. cerevisiae deletion strains, locus YOL147C, strain pex11, stronger effect = lower value 0.997 | S. cerevisiae deletion strains, locus YOR001W, strain rrp6, stronger effect = lower value 0.986 | S. cerevisiae deletion strains, locus YOR061W, strain CKA2, stronger effect = lower value 0.952 | S. cerevisiae deletion strains, locus YOR069W, strain VPS5, stronger effect = lower value 0.992 | S. cerevisiae deletion strains, locus YOR070C, strain gyp1, stronger effect = lower value 1.03 | S. cerevisiae deletion strains, locus YOR080W, strain dia2, stronger effect = lower value 1.01 | S. cerevisiae deletion strains, locus YOR083W, strain WHI5, stronger effect = lower value 1 | S. cerevisiae deletion strains, locus YOR106W, strain vam3, stronger effect = lower value 0.996 | S. cerevisiae deletion strains, locus YOR136W, strain idh2, stronger effect = lower value 0.975 | S. cerevisiae deletion strains, locus YOR144C, strain elg1, stronger effect = lower value 0.986 | S. cerevisiae deletion strains, locus YOR184W, strain ser1, stronger effect = lower value 0.896 | S. cerevisiae deletion strains, locus YOR231W, strain MKK1, stronger effect = lower value 0.954 | S. cerevisiae deletion strains, locus YOR265W, strain rbl2, stronger effect = lower value 1.01 | S. cerevisiae deletion strains, locus YOR270C, strain vph1, stronger effect = lower value 0.97 | S. cerevisiae deletion strains, locus YOR290C, strain snf2, stronger effect = lower value 1 | S. cerevisiae deletion strains, locus YOR316C, strain cot1, stronger effect = lower value 0.985 | S. cerevisiae deletion strains, locus YPL051W, strain arl3, stronger effect = lower value 1.02 | S. cerevisiae deletion strains, locus YPL078C, strain atp4, stronger effect = lower value 1 | S. cerevisiae deletion strains, locus YPL106C, strain sse1, stronger effect = lower value 1.03 | S. cerevisiae deletion strains, locus YPL240C, strain hsp82, stronger effect = lower value 1 | S. cerevisiae deletion strains, locus YPL241C, strain CIN2, stronger effect = lower value 0.98 | S. cerevisiae deletion strains, locus YPL256C, strain CLN2, stronger effect = lower value 0.945 | S. cerevisiae deletion strains, locus YPR119W, strain clb2, stronger effect = lower value 0.985 | S. cerevisiae deletion strains, locus YPR141C, strain kar3, stronger effect = lower value 0.985 | S. cerevisiae deletion strains, locus YPR163C, strain tif3, stronger effect = lower value 0.98 | S. cerevisiae deletion strains, locus YPR167C, strain met16, stronger effect = lower value 0.99 | S. cerevisiae deletion strains, strain wtn01, stronger effect = lower value 0.96 | S. cerevisiae strains, strain wild type, stronger effect = lower value 0.97
